Reference: PubChem BioAssay (NCI)
The panel holds about 79,000 compounds, 15% with a hit somewhere; the sample as a whole holds those more often. A number with no mark means an inactive call. Active and inactive are the calls of the source. No stated cut-off is given here; in the data, active means growth inhibition above about 70%; inactive means the rest.

Assay: NCI Yeast Anticancer Drug Screen. Data for the cln2 rad14 strain (AID 165);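 further: 0% = growth equal to vehicle treated cultures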
Settings: S. cerevisiae cln2 rad14 strain, at 50.0 µM, active compounds read high
In short: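 Compounds are applied to the cln2 rad14 yeast strain, and growth is then compared with that of vehicle-treated cultures to give inhibition.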
With `C=Cc1cc(=O)oc2cc(OC)ccc12` the growth inhibition was 72.2% (active). `O=[N+]([O-])c1cc(Cl)cc2c1nc(NCCO)c1ccccc12` showed a growth inhibition of 65%. In the case of `c1ccc2nc3ccccc3nc2c1`, the growth inhibition is reported as 41.8%. With `Cc1cc(O)ccc1SC#N` the growth inhibition was 73.4% (active). For `CC1=C(C(=O)NCc2ccccc2)C(c2ccccc2O)C(C(=O)NCc2ccccc2)=C(C)N1`, the growth inhibition was 71.4% (active). For `Cc1occc1C(=S)Nc1ccc(Cl)c(COC(C)(C)C)c1`, the growth inhibition was 84.8% (active). For `CCN(CC)CCOc1c(I)cc(I)cc1I`, the growth inhibition was 98.2% (active). Work on `CCc1c(C(=O)OC)c(C(=O)OC)c(-c2ccccc2)n1CCn1c(CC)c(C(=O)OC)c(C(=O)OC)c1-c1ccccc1` yielded a growth inhibition of 25.5%. Work on `O=C1/C(=C/c2ccc(Cl)cc2)CSC/C1=C\c1ccc(Cl)cc1` yielded a growth inhibition of -2.2%. In the case of `COc1ccc(C2COc3cc(O)c(O)cc3C2)cc1OC` (stereo not given), the growth inhibition is reported as 51.5%. Work on `O=C1c2ccccc2C(=O)c2c1cc(O)c(O)c2O` yielded a growth inhibition of 59.2%. Work on `COc1cc[c]([Sn]([O][Sn]([Cl])([c]2ccc(OC)cc2)[c]2ccc(OC)cc2)[c]2ccc(OC)cc2)cc1` yielded a growth inhibition of 53.5%. For `O=C(N/C(=C\c1ccc(/C=C(\NC(=O)c2ccccc2)c2nc3ccccc3s2)cc1)c1nc2ccccc2s1)c1ccccc1`, the growth inhibition was 84.7% (active). In the case of `Cn1c(=O)cc[nH]c1=O`, the growth inhibition is reported as -0.75%. With `CCOC(=O)C1=C(c2ccccc2)SC(c2ccccc2)N(C(C)C)C1=O` (stereo not given) the growth inhibition was 83.6% (active). For `S=C1NC2=C(CSC/C2=C\c2cccc(Br)c2)C(c2cccc(Br)c2)N1` (stereo not given), the growth inhibition was 90% (active). For `c1ccc2[nH]c(CN(CCN(Cc3nc4ccccc4[nH]3)Cc3nc4ccccc4[nH]3)Cc3nc4ccccc4[nH]3)nc2c1`, the growth inhibition was 90.3% (active). In the case of `O=[N+]([O-])c1ccc(NC(=S)N/N=C(\c2ccccc2)c2ccccn2)cc1`, the growth inhibition is reported as 72.1% (active). Molecule `O=C(NCCl)Nc1ccccc1` has a growth inhibition of 17.9%. With `O=Cc1[nH]c(=S)[nH]c(=O)c1CCCc1ccccc1` the growth inhibition was 82.3% (active). With `CCCC/C=C(/CCCCOCOCCOC)[Si](C)(C)C` the growth inhibition was 86.1% (active).

Assay: NCI Yeast Anticancer Drug Screen. Data for the bub3 strain (AID 167)
Settings: S. cerevisiae bub3 mutant strain, at 5.0 µM (retest, dose inferred, filed as 0.5), active compounds read high
In short: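 In this screen, a yeast mutant lacking normal mitotic checkpoint function is challenged with compound. Relative growth versus vehicle gives the inhibition value.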
`Cc1ccc(-n2c(CSc3ccc(Cl)cc3)nnc2SCc2nc3ccccc3[nH]2)cc1` showed a growth inhibition of 1%. With `CC(=O)Nc1cccc(C(=O)O)c1` the growth inhibition was 4%. For `COc1ccc2c(c1)CCCN2CCCCCCCCCN1CCCCC1`, the growth inhibition was 45%. In the case of `CN(C)C(=O)/N=c1\ss/c(=N\C(=S)N(C)C)n1-c1ccccc1`, the growth inhibition is reported as -8%. With `Clc1ccc(-c2nnc(-c3ccccn3)o2)c(Cl)c1` the growth inhibition was 1%. Work on `CC(O)CC(O)CC1CCCO1` (stereo not given) yielded a growth inhibition of 3%. Molecule `CC[C@]1(O)C[C@H]2[C@@H]3CCc4cc(OC)ccc4[C@H]3CC[C@]2(C)[C@H]1O` has a growth inhibition of 2%. In the case of `CCCCCCCCCCCCCCCCCCOS(=O)(=O)O` (tested in a mixture with another compound), the growth inhibition is reported as -31%. `C/C(=N\NC(=S)N1CCCC1)c1nc2ncccc2[nH]1` showed a growth inhibition of -40%. In the case of `CC(C)(C)C1=NN=C2c3ccccc3C(=O)C21` (stereo not given), the growth inhibition is reported as 19%. With `O=C(O)c1ccc(N=CC2CO2)cc1` (stereo not given) the growth inhibition was 90% (active). `CCC1(C)C(C#N)(C#N)C1(C#N)C#N` showed a growth inhibition of -36%. Work on `COc1ccc(N(C)Sc2ccccc2)cc1` yielded a growth inhibition of 12%. `C/C(CCn1[nH]c(=O)ccc1=O)=N\NS(=O)(=O)c1ccc(C)cc1` gave a growth inhibition of -1%. `CCC[n+]1ccc(/C=N\NC(N)=S)c2ccccc21` showed a growth inhibition of 15%. Work on `O=S1CCS(=O)C1c1ccccc1` (stereo not given) yielded a growth inhibition of -14%. For `NC(=O)c1c(Cl)nc2n1CCS2`, the growth inhibition was -3%. `CC(C)S(=O)(=O)ON1C(=O)c2ccc(N(C)C)cc2C1=O` gave a growth inhibition of 17%. `C=Cc1cc(=O)oc2cc(OC)ccc12` gave a growth inhibition of 14%. `O=[N+]([O-])c1cc(Cl)cc2c1nc(NCCO)c1ccccc12` gave a growth inhibition of 20%. `c1ccc2nc3ccccc3nc2c1` gave a growth inhibition of -1%. `Cc1cc(O)ccc1SC#N` gave a growth inhibition of -11%. With `CC1=C(C(=O)NCc2ccccc2)C(c2ccccc2O)C(C(=O)NCc2ccccc2)=C(C)N1` the growth inhibition was 7%. Molecule `Cc1occc1C(=S)Nc1ccc(Cl)c(COC(C)(C)C)c1` has a growth inhibition of 26%. Work on `CCN(CC)CCOc1c(I)cc(I)cc1I` yielded a growth inhibition of 6%. For `CCc1c(C(=O)OC)c(C(=O)OC)c(-c2ccccc2)n1CCn1c(CC)c(C(=O)OC)c(C(=O)OC)c1-c1ccccc1`, the growth inhibition was 1%. In the case of `O=C1/C(=C/c2ccc(Cl)cc2)CSC/C1=C\c1ccc(Cl)cc1`, the growth inhibition is reported as 25%. `COc1ccc(C2COc3cc(O)c(O)cc3C2)cc1OC` (stereo not given) gave a growth inhibition of -14%. `O=C1c2ccccc2C(=O)c2c1cc(O)c(O)c2O` showed a growth inhibition of 13%. For `COc1cc[c]([Sn]([O][Sn]([Cl])([c]2ccc(OC)cc2)[c]2ccc(OC)cc2)[c]2ccc(OC)cc2)cc1`, the growth inhibition was 50%. Molecule `O=C(N/C(=C\c1ccc(/C=C(\NC(=O)c2ccccc2)c2nc3ccccc3s2)cc1)c1nc2ccccc2s1)c1ccccc1` has a growth inhibition of 60%. With `Cn1c(=O)cc[nH]c1=O` the growth inhibition was 1%. `CCOC(=O)C1=C(c2ccccc2)SC(c2ccccc2)N(C(C)C)C1=O` (stereo not given) gave a growth inhibition of 4%. With `S=C1NC2=C(CSC/C2=C\c2cccc(Br)c2)C(c2cccc(Br)c2)N1` (stereo not given) the growth inhibition was -15%. In the case of `c1ccc2[nH]c(CN(CCN(Cc3nc4ccccc4[nH]3)Cc3nc4ccccc4[nH]3)Cc3nc4ccccc4[nH]3)nc2c1`, the growth inhibition is reported as 99% (active). For `O=[N+]([O-])c1ccc(NC(=S)N/N=C(\c2ccccc2)c2ccccn2)cc1`, the growth inhibition was -5%. `O=C(NCCl)Nc1ccccc1` gave a growth inhibition of 6%. Molecule `O=Cc1[nH]c(=S)[nH]c(=O)c1CCCc1ccccc1` has a growth inhibition of 5%. Work on `CCCC/C=C(/CCCCOCOCCOC)[Si](C)(C)C` yielded a growth inhibition of -3%.
